The record followed here is ChEMBL document CHEMBL2218924, “A broad activity screen in support of a chemogenomic map for kinase signalling research and drug discovery” (Biochem J, 2013).

In assay [1] the target is Serine/threonine-protein kinase PAK 4 (Homo sapiens) (UniProt O96013). The settings on record: at 1 µM.
The target is the same in assay [2]. The settings on record: at 10 µM.
For assay [3], the target named is Serine/threonine-protein kinase PAK 5 (Homo sapiens) (UniProt Q9P286). The settings on record: at 1 µM.
The target is the same in assay [4]. The settings on record: at 10 µM.
In assay [5] the target is Serine/threonine-protein kinase PAK 6 (Homo sapiens) (UniProt Q9NQU5). The settings on record: at 1 µM.
Assay [6] shares this target. The settings on record: at 10 µM.
Assay [7] concerns the target PAS domain-containing serine/threonine-protein kinase (Homo sapiens) (UniProt Q96RG2). The settings on record: at 10 µM.
Assay [8] addresses Activated CDC42 kinase 1 (Homo sapiens) (UniProt Q07912). The settings on record: at 1 µM.
Assay [9] shares this target. The settings on record: at 10 µM.
In assay [10] the target is ALK tyrosine kinase receptor (Homo sapiens) (UniProt Q9UM73). The settings on record: at 1 µM.
Assay [11] has the same target. The settings on record: at 10 µM.
Assay [12] addresses T1, Activin receptor type-1B (Homo sapiens) (UniProt P36896).
T1 sequence (whole entry): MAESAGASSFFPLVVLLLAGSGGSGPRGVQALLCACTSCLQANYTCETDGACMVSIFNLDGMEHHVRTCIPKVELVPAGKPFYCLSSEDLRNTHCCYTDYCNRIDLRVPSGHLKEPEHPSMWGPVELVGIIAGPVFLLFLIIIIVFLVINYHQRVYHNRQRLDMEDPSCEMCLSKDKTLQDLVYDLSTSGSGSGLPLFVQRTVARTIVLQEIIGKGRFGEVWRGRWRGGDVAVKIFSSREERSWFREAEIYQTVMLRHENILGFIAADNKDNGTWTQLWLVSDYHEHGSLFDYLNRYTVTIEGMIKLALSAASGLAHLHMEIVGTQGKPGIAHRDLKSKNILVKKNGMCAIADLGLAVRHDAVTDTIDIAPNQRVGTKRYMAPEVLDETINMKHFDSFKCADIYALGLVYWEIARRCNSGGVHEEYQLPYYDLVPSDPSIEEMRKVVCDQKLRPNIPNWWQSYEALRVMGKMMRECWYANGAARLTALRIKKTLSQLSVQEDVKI
The settings on record: at 1 µM.

The target of assay [13] is T1, Activin receptor type-1B (Homo sapiens). The settings on record: at 10 µM.
Assay [14] concerns the target T2, AMP-activated protein kinase (AMPK) alpha-1/beta-1/gamma-1 (Homo sapiens) (UniProt P54619+Q9Y478+Q13131). The settings on record: at 1 µM.
Assay [15] deals with T2, AMP-activated protein kinase (AMPK) alpha-1/beta-1/gamma-1 (Homo sapiens). The settings on record: at 10 µM.
Assay [16] deals with T3, AMP-activated protein kinase, AMPK (Homo sapiens) (UniProt P54646+O43741+P54619+Q9UGJ0+Q9Y478+Q13131+Q9UGI9). The settings on record: at 1 µM.
Assay [17] concerns the target T3, AMP-activated protein kinase, AMPK (Homo sapiens). The settings on record: at 10 µM.
For assay [18], the target named is T4, NUAK family SNF1-like kinase 1 (Homo sapiens) (UniProt O60285).
T4 sequence (whole entry): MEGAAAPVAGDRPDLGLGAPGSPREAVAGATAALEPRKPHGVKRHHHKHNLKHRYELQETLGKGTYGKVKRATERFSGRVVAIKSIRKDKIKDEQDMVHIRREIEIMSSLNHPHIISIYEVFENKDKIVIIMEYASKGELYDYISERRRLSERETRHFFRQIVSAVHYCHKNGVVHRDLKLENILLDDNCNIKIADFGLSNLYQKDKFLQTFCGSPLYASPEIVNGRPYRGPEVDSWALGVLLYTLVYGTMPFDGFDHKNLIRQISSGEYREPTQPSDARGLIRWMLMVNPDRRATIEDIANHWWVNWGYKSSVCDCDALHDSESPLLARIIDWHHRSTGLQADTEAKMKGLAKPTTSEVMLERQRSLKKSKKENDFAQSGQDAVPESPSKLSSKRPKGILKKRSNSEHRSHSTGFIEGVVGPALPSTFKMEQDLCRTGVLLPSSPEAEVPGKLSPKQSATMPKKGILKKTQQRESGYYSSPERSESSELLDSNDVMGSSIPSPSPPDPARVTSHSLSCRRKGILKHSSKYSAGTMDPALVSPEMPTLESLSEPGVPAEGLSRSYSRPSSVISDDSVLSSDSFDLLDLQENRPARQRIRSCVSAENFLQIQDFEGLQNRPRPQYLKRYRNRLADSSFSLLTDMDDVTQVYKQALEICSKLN
The settings on record: at 1 µM.

Assay [19] deals with T4, NUAK family SNF1-like kinase 1 (Homo sapiens). The settings on record: at 10 µM.
In assay [20] the target is T5, Mitogen-activated protein kinase kinase kinase 5 (Homo sapiens) (UniProt Q99683).
T5 sequence (whole entry): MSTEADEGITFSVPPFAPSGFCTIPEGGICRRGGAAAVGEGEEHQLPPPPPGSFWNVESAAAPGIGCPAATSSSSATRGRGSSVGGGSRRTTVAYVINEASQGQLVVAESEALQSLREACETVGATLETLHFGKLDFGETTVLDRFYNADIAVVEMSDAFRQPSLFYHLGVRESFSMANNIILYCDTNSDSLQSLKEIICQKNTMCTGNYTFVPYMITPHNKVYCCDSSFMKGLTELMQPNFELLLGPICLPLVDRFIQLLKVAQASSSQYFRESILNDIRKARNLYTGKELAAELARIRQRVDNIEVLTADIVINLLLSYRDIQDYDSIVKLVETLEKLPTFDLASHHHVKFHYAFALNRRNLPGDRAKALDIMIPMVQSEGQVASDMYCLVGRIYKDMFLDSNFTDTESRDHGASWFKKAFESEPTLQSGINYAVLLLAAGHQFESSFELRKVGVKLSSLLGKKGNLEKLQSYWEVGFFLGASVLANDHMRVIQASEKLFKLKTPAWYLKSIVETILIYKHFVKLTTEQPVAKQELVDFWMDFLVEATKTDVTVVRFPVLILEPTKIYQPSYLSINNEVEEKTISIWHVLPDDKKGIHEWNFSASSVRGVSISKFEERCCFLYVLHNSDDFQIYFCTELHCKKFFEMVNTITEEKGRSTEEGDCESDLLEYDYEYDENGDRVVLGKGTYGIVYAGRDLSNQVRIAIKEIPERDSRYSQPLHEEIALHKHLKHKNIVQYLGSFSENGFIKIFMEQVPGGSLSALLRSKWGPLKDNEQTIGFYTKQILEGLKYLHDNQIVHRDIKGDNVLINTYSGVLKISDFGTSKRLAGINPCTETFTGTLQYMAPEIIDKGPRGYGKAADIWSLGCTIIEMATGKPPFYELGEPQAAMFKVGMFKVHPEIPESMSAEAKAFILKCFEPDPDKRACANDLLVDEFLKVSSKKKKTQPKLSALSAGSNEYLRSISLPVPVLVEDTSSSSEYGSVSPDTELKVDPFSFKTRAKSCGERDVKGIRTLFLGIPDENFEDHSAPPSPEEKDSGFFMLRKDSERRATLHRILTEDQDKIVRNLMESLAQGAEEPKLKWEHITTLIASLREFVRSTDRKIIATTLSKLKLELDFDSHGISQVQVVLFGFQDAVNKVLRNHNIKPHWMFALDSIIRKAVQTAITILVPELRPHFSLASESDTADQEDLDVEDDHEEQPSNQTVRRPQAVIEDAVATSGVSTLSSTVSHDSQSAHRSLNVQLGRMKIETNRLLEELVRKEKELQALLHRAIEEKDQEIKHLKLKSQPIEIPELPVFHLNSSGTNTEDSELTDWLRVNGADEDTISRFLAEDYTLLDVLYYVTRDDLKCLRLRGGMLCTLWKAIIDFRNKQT
The settings on record: at 1 µM.

PAS domain-containing serine/threonine-protein kinase (Homo sapiens), sequence (Q96RG2 whole entry, the tested form may be a part): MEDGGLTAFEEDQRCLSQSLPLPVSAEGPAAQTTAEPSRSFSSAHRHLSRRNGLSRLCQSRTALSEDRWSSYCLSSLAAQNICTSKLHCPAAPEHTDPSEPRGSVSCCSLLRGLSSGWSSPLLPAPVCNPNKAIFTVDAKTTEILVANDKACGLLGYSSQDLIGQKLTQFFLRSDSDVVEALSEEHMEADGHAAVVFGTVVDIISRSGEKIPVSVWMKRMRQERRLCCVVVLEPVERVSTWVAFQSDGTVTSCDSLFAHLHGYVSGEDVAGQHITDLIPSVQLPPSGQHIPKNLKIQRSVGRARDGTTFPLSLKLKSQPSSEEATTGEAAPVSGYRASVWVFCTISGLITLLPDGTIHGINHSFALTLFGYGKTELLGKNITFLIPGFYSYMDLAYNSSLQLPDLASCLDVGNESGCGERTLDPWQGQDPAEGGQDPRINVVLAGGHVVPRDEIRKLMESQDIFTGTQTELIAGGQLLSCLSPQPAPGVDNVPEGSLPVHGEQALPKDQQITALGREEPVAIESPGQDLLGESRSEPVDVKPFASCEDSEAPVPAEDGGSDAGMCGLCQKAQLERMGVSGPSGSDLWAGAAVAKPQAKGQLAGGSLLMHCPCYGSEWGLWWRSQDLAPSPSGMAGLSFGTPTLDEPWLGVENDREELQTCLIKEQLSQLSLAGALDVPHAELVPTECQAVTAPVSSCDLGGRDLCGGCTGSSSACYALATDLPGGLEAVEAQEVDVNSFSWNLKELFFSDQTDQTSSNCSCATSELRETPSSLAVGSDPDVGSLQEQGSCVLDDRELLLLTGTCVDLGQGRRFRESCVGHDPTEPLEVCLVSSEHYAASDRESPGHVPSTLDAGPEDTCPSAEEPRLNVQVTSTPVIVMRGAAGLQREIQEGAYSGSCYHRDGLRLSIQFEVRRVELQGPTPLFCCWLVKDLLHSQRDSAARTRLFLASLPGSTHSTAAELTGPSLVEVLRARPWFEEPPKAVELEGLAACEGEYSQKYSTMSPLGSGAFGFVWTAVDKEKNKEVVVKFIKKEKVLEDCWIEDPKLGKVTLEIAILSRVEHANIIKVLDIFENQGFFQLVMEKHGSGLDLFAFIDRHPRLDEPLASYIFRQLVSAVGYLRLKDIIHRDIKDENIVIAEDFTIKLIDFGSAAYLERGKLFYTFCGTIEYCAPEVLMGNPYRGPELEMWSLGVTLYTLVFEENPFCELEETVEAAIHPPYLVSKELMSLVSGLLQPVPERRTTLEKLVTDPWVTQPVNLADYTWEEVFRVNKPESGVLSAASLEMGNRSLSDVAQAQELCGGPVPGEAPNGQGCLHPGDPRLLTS
Serine/threonine-protein kinase PAK 5 (Homo sapiens), sequence (Q9P286 whole entry, looked up): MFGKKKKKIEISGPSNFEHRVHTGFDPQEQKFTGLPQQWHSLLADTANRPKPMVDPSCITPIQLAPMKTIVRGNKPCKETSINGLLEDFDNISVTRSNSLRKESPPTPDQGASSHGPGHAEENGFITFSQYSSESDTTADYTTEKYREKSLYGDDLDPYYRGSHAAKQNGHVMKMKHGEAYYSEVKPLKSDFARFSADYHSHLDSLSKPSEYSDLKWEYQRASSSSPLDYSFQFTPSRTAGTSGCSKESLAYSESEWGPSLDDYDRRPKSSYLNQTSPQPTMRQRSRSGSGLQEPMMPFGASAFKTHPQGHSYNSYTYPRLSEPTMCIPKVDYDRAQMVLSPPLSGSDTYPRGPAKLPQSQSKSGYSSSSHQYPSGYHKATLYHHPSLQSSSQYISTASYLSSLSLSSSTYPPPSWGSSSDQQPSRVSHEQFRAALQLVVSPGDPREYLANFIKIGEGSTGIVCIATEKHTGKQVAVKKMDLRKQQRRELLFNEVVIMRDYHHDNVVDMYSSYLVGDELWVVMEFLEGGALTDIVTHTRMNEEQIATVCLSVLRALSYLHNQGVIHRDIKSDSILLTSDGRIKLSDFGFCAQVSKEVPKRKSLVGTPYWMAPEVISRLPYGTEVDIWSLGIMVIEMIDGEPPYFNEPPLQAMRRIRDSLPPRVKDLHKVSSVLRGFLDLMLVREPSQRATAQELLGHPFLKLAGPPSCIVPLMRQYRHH
Activated CDC42 kinase 1 (Homo sapiens), sequence (Q07912 whole entry, looked up): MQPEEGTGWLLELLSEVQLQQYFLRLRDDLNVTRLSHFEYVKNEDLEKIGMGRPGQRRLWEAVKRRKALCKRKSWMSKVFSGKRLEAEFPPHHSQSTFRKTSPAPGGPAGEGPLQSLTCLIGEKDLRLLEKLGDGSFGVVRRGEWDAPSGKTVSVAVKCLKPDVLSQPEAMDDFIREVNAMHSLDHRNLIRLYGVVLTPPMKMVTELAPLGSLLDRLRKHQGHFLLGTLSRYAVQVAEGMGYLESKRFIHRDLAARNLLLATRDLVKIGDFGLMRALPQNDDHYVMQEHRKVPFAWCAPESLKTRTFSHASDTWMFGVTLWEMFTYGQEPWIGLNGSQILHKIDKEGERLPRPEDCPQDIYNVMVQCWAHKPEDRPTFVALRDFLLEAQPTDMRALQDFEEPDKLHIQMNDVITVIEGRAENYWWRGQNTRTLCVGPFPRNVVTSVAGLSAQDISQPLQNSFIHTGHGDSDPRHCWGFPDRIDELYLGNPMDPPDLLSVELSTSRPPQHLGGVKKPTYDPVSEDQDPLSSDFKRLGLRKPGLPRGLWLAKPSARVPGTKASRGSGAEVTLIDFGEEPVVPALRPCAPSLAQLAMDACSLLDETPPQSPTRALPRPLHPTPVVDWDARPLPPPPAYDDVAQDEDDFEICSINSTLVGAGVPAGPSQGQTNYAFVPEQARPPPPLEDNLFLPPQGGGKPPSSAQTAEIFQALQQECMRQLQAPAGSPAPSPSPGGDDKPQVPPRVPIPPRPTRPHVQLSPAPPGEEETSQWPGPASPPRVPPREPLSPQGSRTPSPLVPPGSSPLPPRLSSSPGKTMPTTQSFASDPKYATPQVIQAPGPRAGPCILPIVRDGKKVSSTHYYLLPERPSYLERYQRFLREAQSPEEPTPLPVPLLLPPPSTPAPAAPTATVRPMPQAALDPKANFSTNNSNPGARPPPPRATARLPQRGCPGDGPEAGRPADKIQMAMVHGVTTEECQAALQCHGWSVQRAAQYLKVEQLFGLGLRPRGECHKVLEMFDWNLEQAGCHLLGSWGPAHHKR
T2 sequence (P54619 whole entry): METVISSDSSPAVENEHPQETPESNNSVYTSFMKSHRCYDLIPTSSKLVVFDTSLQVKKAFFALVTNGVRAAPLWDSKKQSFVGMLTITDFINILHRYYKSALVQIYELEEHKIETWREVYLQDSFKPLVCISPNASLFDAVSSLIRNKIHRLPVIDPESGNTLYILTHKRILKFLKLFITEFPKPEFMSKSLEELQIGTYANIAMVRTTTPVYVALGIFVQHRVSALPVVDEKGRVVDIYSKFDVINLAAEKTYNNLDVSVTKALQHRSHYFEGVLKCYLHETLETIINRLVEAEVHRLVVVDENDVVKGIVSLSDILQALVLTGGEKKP
T2 sequence (Q13131 whole entry partner): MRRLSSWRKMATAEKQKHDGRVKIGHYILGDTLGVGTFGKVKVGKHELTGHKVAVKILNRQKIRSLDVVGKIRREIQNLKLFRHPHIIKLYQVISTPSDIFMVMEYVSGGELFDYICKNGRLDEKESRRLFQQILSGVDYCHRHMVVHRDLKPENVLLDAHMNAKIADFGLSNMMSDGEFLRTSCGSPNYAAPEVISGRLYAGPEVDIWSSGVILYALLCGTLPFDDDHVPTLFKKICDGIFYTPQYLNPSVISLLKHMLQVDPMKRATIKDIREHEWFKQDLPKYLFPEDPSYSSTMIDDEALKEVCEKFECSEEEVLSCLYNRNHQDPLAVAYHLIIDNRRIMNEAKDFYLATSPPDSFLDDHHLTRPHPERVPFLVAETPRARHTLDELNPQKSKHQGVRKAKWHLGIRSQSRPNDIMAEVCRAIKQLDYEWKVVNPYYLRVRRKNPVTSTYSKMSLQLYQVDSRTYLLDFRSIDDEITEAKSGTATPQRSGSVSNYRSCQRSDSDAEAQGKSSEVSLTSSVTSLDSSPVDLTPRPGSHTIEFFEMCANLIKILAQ
T2 sequence (Q9Y478 2-270 partner limits assumed): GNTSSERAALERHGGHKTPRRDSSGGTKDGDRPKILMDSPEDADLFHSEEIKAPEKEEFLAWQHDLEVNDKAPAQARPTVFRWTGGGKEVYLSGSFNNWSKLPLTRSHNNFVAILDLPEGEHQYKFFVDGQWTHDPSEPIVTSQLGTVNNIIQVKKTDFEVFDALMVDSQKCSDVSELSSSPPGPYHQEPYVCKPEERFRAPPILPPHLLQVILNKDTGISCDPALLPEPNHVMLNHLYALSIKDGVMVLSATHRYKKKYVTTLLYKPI
Serine/threonine-protein kinase PAK 6 (Homo sapiens), sequence (Q9NQU5 whole entry, looked up): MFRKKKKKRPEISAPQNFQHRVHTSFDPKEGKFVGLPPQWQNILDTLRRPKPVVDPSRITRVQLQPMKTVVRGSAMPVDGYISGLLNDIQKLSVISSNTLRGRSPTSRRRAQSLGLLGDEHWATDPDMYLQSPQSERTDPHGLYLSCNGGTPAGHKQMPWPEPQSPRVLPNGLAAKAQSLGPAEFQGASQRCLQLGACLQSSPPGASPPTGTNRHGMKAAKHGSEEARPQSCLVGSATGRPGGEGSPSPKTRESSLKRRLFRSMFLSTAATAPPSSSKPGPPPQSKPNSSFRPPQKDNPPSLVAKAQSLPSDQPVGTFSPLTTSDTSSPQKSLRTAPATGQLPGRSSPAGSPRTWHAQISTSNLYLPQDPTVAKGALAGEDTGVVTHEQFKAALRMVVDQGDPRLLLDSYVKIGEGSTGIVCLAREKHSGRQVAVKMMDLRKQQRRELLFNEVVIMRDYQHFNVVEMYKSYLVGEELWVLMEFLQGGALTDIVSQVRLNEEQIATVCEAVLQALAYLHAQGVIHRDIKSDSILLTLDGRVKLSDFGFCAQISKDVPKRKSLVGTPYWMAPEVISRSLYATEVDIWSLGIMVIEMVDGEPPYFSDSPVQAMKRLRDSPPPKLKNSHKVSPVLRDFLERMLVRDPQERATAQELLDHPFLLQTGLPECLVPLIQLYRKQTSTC

In the case of `CC(C)n1cnc2/c(=N/c3cccc(Cl)c3)nc(NCCO)[nH]c21`, the residual activity in assay [1] amounted to 62%; in [2] it was 15%; in assay [3] it was 80%; in assay [4], 33%; in assay [5], 43%; in assay [6] it was 25%. Besides, the residual activity was 114% in assay [7]; 14% in assay [8]; 5% in [9]; 81% in assay [10]; 52% in [11]; 103% in assay [12]. Also, the residual activity in assay [13] was determined as 120%; in assay [14], 76%; in [15] it was 30%; in assay [16], 88%; in assay [17], 45%; in assay [18], 75%. Besides, the residual activity in assay [19] was 29%; in assay [20], 90%.

Regarding `O=C1c2ccccc2-[n+]2ccc3c([nH]c4ccccc43)c21`, the residual activity in [1] was determined as 90%; in assay [2], 92%; in assay [3], 82%; in assay [4] it was 90%; in [5], 102%; in assay [6] it was 84%. In addition, the residual activity is 119% in assay [7]; 77% in [8]; 55% in [9]; 85% in assay [10]; 83% in assay [11]; 110% in [12]. The residual activity in [13] came out at 114%; in assay [14], 95%; in assay [15] it was 94%; in assay [16], 101%; in [17], 93%; in assay [18], 97%. For the same compound, the residual activity stood at 83% in assay [19] and 89% in [20].

`COc1cc2ncnc(N3CCN(C(=O)Nc4ccc(Oc5ccccc5)cc4)CC3)c2cc1OC`: the residual activity in assay [1] was 94%; in [2] it was 84%; in [3], 91%; in [4], 122%; in assay [5] it was 112%; in assay [8] it was 68%. Besides, the residual activity in assay [9] came out at 54%; in [10], 73%; in assay [11], 49%; in assay [12], 104%; in assay [13] it was 97%; in assay [14] it was 79%. Moreover, the residual activity stood at 97% in assay [15]; 99% in [16]; 101% in assay [17]; 107% in assay [18]; 82% in [19]; 79% in assay [20].

`N#CC(C#N)=C(N)/C(C#N)=C/c1ccc(O)cc1`: the residual activity in assay [1] was determined as 98%; in assay [2], 91%; in [5] it was 100%; in [6], 87%; in assay [7], 65%; in assay [8], 84%. Moreover, the residual activity in [9] was 70%; in assay [10] it was 88%; in assay [14], 92%; in assay [15] it was 79%; in assay [16] it was 100%; in assay [19], 96%. Besides, the residual activity in assay [20] was found to be 81%.

As for `O=c1c2ccccc2[nH]c(=S)n1CCN1CCC(=C(c2ccc(F)cc2)c2ccc(F)cc2)CC1`, the residual activity stood at 106% in assay [1]; 99% in [2]; 84% in [3]; 47% in [4]; 82% in assay [5]; 41% in [6]. In addition, the residual activity was determined as 53% in assay [7]; 83% in assay [8]; 70% in assay [9]; 81% in assay [10]; 73% in [11]; 149% in assay [12]. In addition, the residual activity in [13] was 111%; in assay [14] it was 101%; in [15] it was 84%; in assay [16], 97%; in assay [17], 74%; in assay [18], 90%. In addition, the residual activity was found to be 120% in assay [19] and 106% in [20].

As to `Oc1n[nH]c2nnc(-c3c(-c4ccccc4)nn4ccccc34)cc12`, the residual activity in assay [1] stood at 95%; in [2] it was 92%; in assay [3], 101%; in [4] it was 101%; in [5], 98%; in [6], 98%. The residual activity amounted to 104% in assay [7]; 29% in assay [8]; 14% in [9]; 92% in [10]; 89% in assay [11]; 115% in assay [13]. Besides, the residual activity in [14] is 86%; in [15], 82%; in assay [16] it was 97%; in [17] it was 90%; in assay [18], 100%; in [19] it was 45%. For the same compound, the residual activity in assay [20] was 111%.

On to `CCN(CC)C(=O)c1ccc(Nc2nc(OCC3CCCCC3)c3nc[nH]c3n2)cc1`, for which the residual activity in assay [1] was 18%; in [2] it was 2%; in assay [3], 43%; in assay [4] it was 3%; in assay [5], 58%; in [6], 23%. The residual activity in assay [8] is 5%; in [9] it was 1%; in assay [10], 65%; in assay [11], 6%; in [14], 35%; in assay [15], 6%. The residual activity in [16] amounted to 22%; in assay [17], 5%; in assay [18], 2%; in assay [19], 4%; in [20], 80%.
